From PubChem BioAssay (NCI)
This is part of a sample that, as a whole, favours compounds with a hit. Of some 83,000 tested, about 20% had one in any assay.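 Single-dose data. Exposure time 48 hours. Values below 10 considered active.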 Unmarked numbers belong to inactive results. Activity calls are given as the source filed them.

tested on: OVCAR-5 ovarian; assay: NCI-60 one-dose screen, 48 h (100 = growth as untreated, 0 = no growth, -100 = all killed); details: 10 µM unless noted

SMILES	growth
OCC1C2C=CC(C2)C1CO (stereo not drawn)	101%
CCCCCCCCCCNC(=O)CCl	111%
N=S(=O)(NC(=O)c1ccc(Cl)cc1Cl)c1ccc(Br)s1 (stereo not drawn)	119%
CCOC(=O)/C=C/C(=O)[C@H](CC(C)C)NC(=O)[C@H](Cc1ccccc1)NC(=O)OCc1ccccc1	90.8%
COC1/C=C\OC2(C)Oc3c(C)c(O)c4c(O)c(c(CN(C)CCO)c(O)c4c3C2=O)NC(=O)/C(C)=C\C=C/C(C)C(O)C(C)C(O)C(C)C(OC(C)=O)C1C (stereo not drawn)	91.7%
N#CC1=C(N)Oc2c(ccc3ccccc23)C1c1cccs1 (stereo not drawn)	34.9%
CCN(CC)CCCNc1cc(OC)cc2nc3cc(Cl)ccc3nc12	-39.3% (active)
O=C(CN1CCN(c2cc3c(cc2F)c(=O)c(C(=O)O)cn3C2CC2)CC1)Nc1nc(-c2ccc(Cl)cc2)cs1	51.7%
O=C1CC(c2nc3ccccc3[nH]2)CN1C1CCCCC1 (stereo not drawn)	108%
COc1cc(OC)c(/C=C/c2cc[n+](C)c3ccccc23)c(OC)c1	49.4%
CCN(CC)c1ccc(CNc2cc(C)nc3ccc(OC)cc23)cc1	96.3%
CCCCCN(CCCCC)CCC[C@@H](C)[C@H]1CC[C@H]2[C@@H]3[C@H](OCCCN)C[C@@H]4C[C@H](OCCCN)CC[C@]4(C)[C@H]3C[C@H](OCCCN)[C@]12C	66.2%
COc1cc(OC)c(/C=C/S(=O)(=O)Cc2ccc(OC)c(N)n2)c(OC)c1	50.5%
CC(=O)C1=C(O)C=C2Oc3c(C(=O)/C=C/c4cc(C(F)(F)F)cc(C(F)(F)F)c4)c(O)c(C)c(O)c3[C@]2(C)C1=O	-6.52% (active)
Cc1cc(Nc2nc(N3CCOCC3)nc3ccccc23)n[nH]1	88.7%
COc1cc(OC)c(/C=C/C(=O)c2c(OC)cc(OC)cc2OC)c(OC)c1	29.1%
C=C(CN1CCN(c2cccc(C(F)(F)F)n2)CC1)c1ccc(C(=O)Nc2ccccc2N)cc1	34.8%
CN1CCOCCOCCOc2ccccc2NC(=O)c2nc(cnc2N)-c2ccc(cc2)S1(=O)=O	148%
O=C(/C=C/c1ccc(B(O)O)cc1)/C=C/c1ccc(B(O)O)cc1	92.8%
COc1cnc2c(c1)C(=O)c1c-2n(CCCBr)c(=O)c2cc([N+](=O)[O-])ccc12	5.53% (active)
C/C(=C(/c1ccc(O)cc1)c1ccc(OCCN2CCCC2)cc1)c1ccccc1	80.5%
CCCCN(CC)CCCCCCCCCCN1CCCc2cc(OC)ccc21	78.8%
COc1cc(NC(N)=NCC(C)(C)COc2ccc(C(F)(F)F)cc2)cnc1C#N	65%
CCN(CC)CCC(=O)c1ccc(OC)c2ccccc12	91.1%
COc1ccc(/C=C2\N=C3Sc4cc(Cl)ccc4C(=O)N3C2=O)cc1	98.1%

tested on: OVCAR-4 ovarian; assay: as above; details: 10 µM unless noted

SMILES	growth
Fc1ccc(Cc2ccc(F)cc2)cc1	101%
O=c1ccc2cc3ccccc3cc2[nH]1	95.1%
COc1ccc(-c2nn(-c3ccccc3)cc2/C=C/C(=O)OCc2cn(-c3ccc(F)c(Cl)c3)nn2)cc1	66.9%
COc1ccccc1N1CCN(CCn2c(=O)c3c(c4ccccc4n3C)n(C)c2=O)CC1	114%
COc1nc2c(cc1S(=O)(=O)c1ccccc1)CCc1c-2cnn1Cc1ccccc1	35.2%
O=S(=O)(NCCCNc1cc(-c2cn(-c3ccccc3)nc2-c2ccccc2)ccn1)c1ccc(C(F)(F)F)cc1	58.7%
CCN(CC)c1ccc(CNc2cc(C)nc3ccc(OC)cc23)cc1	71.9%
c1ccc(CSc2ncnc3nc[nH]c23)nc1	105%
C=C(CN1CCN(c2cccc(C(F)(F)F)n2)CC1)c1ccc(C(=O)Nc2ccccc2N)cc1	32.9%
COc1cc(/C=N/N(C)C)ccc1O	115%
CCC(=O)OCc1cccc(OC)c1	94.6%
CCCCCCCCCc1cc(CN2CCCCC2)c(O)c(CN2CCCCC2)c1	41.3%
COc1ccc2nc(NC(=O)c3cccnc3Nc3cc(OC)c(OC)c(OC)c3)sc2c1	-65.5% (active)
Nc1c(C(=O)Nc2ccccc2)sc2nc3c(cc12)CN(CCc1ccccc1)CC3	86.9%
CC(C)Oc1nc2c(c(=O)n(C)c(=O)n2C)n1C	115%

tested on: SK-OV-3 ovarian; assay: as above; details: 10 µM unless noted

SMILES	growth
OCC1C2C=CC(C2)C1CO (stereo not drawn)	175%
Fc1ccc(Cc2ccc(F)cc2)cc1	107%
O=c1ccc2cc3ccccc3cc2[nH]1	102%
COc1ccc(-c2nn(-c3ccccc3)cc2/C=C/C(=O)OCc2cn(-c3ccc(F)c(Cl)c3)nn2)cc1	85.3%
COc1ccccc1N1CCN(CCn2c(=O)c3c(c4ccccc4n3C)n(C)c2=O)CC1	93.6%
CCCCCCCCCCNC(=O)CCl	111%
N=S(=O)(NC(=O)c1ccc(Cl)cc1Cl)c1ccc(Br)s1 (stereo not drawn)	96.4%
CCOC(=O)/C=C/C(=O)[C@H](CC(C)C)NC(=O)[C@H](Cc1ccccc1)NC(=O)OCc1ccccc1	102%
COC1/C=C\OC2(C)Oc3c(C)c(O)c4c(O)c(c(CN(C)CCO)c(O)c4c3C2=O)NC(=O)/C(C)=C\C=C/C(C)C(O)C(C)C(O)C(C)C(OC(C)=O)C1C (stereo not drawn)	96.6%
COc1nc2c(cc1S(=O)(=O)c1ccccc1)CCc1c-2cnn1Cc1ccccc1	58%
O=S(=O)(NCCCNc1cc(-c2cn(-c3ccccc3)nc2-c2ccccc2)ccn1)c1ccc(C(F)(F)F)cc1	68.9%
N#CC1=C(N)Oc2c(ccc3ccccc23)C1c1cccs1 (stereo not drawn)	5.5% (active)
CCN(CC)CCCNc1cc(OC)cc2nc3cc(Cl)ccc3nc12	6.29% (active)
O=C(CN1CCN(c2cc3c(cc2F)c(=O)c(C(=O)O)cn3C2CC2)CC1)Nc1nc(-c2ccc(Cl)cc2)cs1	21.1%
O=C1CC(c2nc3ccccc3[nH]2)CN1C1CCCCC1 (stereo not drawn)	101%
COc1cc(OC)c(/C=C/c2cc[n+](C)c3ccccc23)c(OC)c1	-10.8% (active)
CCN(CC)c1ccc(CNc2cc(C)nc3ccc(OC)cc23)cc1	84.7%
CCCCCN(CCCCC)CCC[C@@H](C)[C@H]1CC[C@H]2[C@@H]3[C@H](OCCCN)C[C@@H]4C[C@H](OCCCN)CC[C@]4(C)[C@H]3C[C@H](OCCCN)[C@]12C	93.2%
COc1cc(OC)c(/C=C/S(=O)(=O)Cc2ccc(OC)c(N)n2)c(OC)c1	5.23% (active)

SMILES	growth
CC(=O)C1=C(O)C=C2Oc3c(C(=O)/C=C/c4cc(C(F)(F)F)cc(C(F)(F)F)c4)c(O)c(C)c(O)c3[C@]2(C)C1=O	-32.9% (active)
Cc1cc(Nc2nc(N3CCOCC3)nc3ccccc23)n[nH]1	20.5%
COc1cc(OC)c(/C=C/C(=O)c2c(OC)cc(OC)cc2OC)c(OC)c1	24.7%
c1ccc(CSc2ncnc3nc[nH]c23)nc1	116%
C=C(CN1CCN(c2cccc(C(F)(F)F)n2)CC1)c1ccc(C(=O)Nc2ccccc2N)cc1	21.2%
CN1CCOCCOCCOc2ccccc2NC(=O)c2nc(cnc2N)-c2ccc(cc2)S1(=O)=O	41%
COc1cc(/C=N/N(C)C)ccc1O	97.1%
O=C(/C=C/c1ccc(B(O)O)cc1)/C=C/c1ccc(B(O)O)cc1	46.8%
CCC(=O)OCc1cccc(OC)c1	103%
COc1cnc2c(c1)C(=O)c1c-2n(CCCBr)c(=O)c2cc([N+](=O)[O-])ccc12	8.4% (active)
C/C(=C(/c1ccc(O)cc1)c1ccc(OCCN2CCCC2)cc1)c1ccccc1	80.1%
CCCCCCCCCc1cc(CN2CCCCC2)c(O)c(CN2CCCCC2)c1	78.3%
CCCCN(CC)CCCCCCCCCCN1CCCc2cc(OC)ccc21	88.9%
COc1cc(NC(N)=NCC(C)(C)COc2ccc(C(F)(F)F)cc2)cnc1C#N	66.4%
COc1ccc2nc(NC(=O)c3cccnc3Nc3cc(OC)c(OC)c(OC)c3)sc2c1	-40.4% (active)
CCN(CC)CCC(=O)c1ccc(OC)c2ccccc12	98.3%
COc1ccc(/C=C2\N=C3Sc4cc(Cl)ccc4C(=O)N3C2=O)cc1	98.1%
Nc1c(C(=O)Nc2ccccc2)sc2nc3c(cc12)CN(CCc1ccccc1)CC3	89.8%
CC(C)Oc1nc2c(c(=O)n(C)c(=O)n2C)n1C	102%
